# The supplement of paper PMC8728848
# Only a selection was taken, and the strongest signals are over-represented in it overall.
# B1: ASAL (Allium sativum), P83886 (protein)
# chain: MGRTTSSPKAMMRIATVAAILTILASTCMARNVLTNGEGLYAGQSLDVEQYKFIMQDDCNLVLYEYSTPIWASNTGVTGKNGCRAVMQRDGNFVVYDVNGRPVWASNSVRGNGNYILVLQKDRNVVIYGSDIWSTGTYRRSVGGAVVMAMNGTVDGGSVIGPVVVNQNVTAAIRKVGTGAA
# Key:
# Assay in all cases: glycan array binding signal (z-score within array); higher = stronger binding
# Conditions in all cases: glycan notation: IUPAC condensed, linker removed
# [1] = target: Fuc(a1-2)[Gal(a1-3)]Gal(b1-4)GlcNAc(b1-3)GalNAc
# Method in brief: (§1)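 Negative Z-scores can be read as non-binding. The Z-score is calculated within each array and then averaged across arrays of one protein sequence at different concentrations or buffers and across linkers. Arrays, 3228 in all, were curated from the Consortium for Functional Glycomics database and kept only where the protein sequence was available.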
# [2] = target: Gal(a1-3)Gal(b1-3)GlcNAc(b1-3)GalNAc
# Method in brief: as §1
# Gal(a1-4)Gal(b1-4)Glc = target: Gal(a1-4)Gal(b1-4)Glc
# Method in brief: as §1
# Gal(a1-6)Glc = target: Gal(a1-6)Glc
# Method in brief: as §1
# [3] = target: Gal(b1-3)GlcNAc(a1-6)Gal(b1-4)GlcNAc
# Method in brief: as §1
# [4] = target: Gal(b1-3)GlcNAc(b1-2)Man(a1-3)[Gal(b1-3)GlcNAc(b1-2)Man(a1-6)]Man(b1-4)GlcNAc(b1-4)GlcNAc
# Method in brief: as §1
# [5] = target: Gal(b1-3)GlcNAc(b1-3)GalNAc
# Method in brief: as §1
# [6] = target: Gal(b1-3)[Fuc(a1-4)]GlcNAc(b1-3)Gal(b1-4)[Fuc(a1-3)]GlcNAc
# Method in brief: as §1
# [7] = target: Gal(b1-3)[GlcNAc(b1-6)]GalNAc
# Method in brief: as §1
# [8] = target: Gal(b1-4)GlcNAc(b1-2)Man(a1-3)Man(b1-4)GlcNAc(b1-4)GlcNAc
# Method in brief: as §1
# [9] = target: Gal(b1-4)GlcNAc(b1-2)Man(a1-3)[Gal(b1-4)GlcNAc(b1-2)Man(a1-6)]Man(b1-4)GlcNAc(b1-4)GlcNAc
# Method in brief: as §1
# [10] = target: Gal(b1-4)GlcNAc(b1-2)Man(a1-3)[Gal(b1-4)GlcNAc(b1-2)Man(a1-6)]Man(b1-4)GlcNAc(b1-4)[Fuc(a1-6)]GlcNAc
# Method in brief: as §1
# [11] = target: Gal(b1-4)GlcNAc(b1-2)Man(a1-3)[Gal(b1-4)GlcNAc(b1-2)][GlcNAc(b1-4)]Man(b1-4)GlcNAc(b1-4)GlcNAc
# Method in brief: as §1
# [12] = target: Gal(b1-4)GlcNAc(b1-2)Man(a1-3)[GlcNAc(b1-2)Man(a1-6)]Man(b1-4)GlcNAc(b1-4)GlcNAc
# Method in brief: as §1
# [13] = target: Gal(b1-4)GlcNAc(b1-2)Man(a1-3)[Man(a1-6)]Man(b1-4)GlcNAc(b1-4)GlcNAc
# Method in brief: as §1
# Gal3S6S(b1-4)GlcNAc6S = target: Gal3S6S(b1-4)GlcNAc6S
# Method in brief: as §1
# Gal6S(b1-4)GlcNAc = target: Gal6S(b1-4)GlcNAc
# Method in brief: as §1
# GalNAc(b1-6)GalNAc = target: GalNAc(b1-6)GalNAc
# Method in brief: as §1
# Glc(a1-6)Glc(a1-6)Glc = target: Glc(a1-6)Glc(a1-6)Glc
# Method in brief: as §1
# GlcA(b1-3)Gal = target: GlcA(b1-3)Gal
# Method in brief: as §1
# GlcNAc(b1-3)Gal = target: GlcNAc(b1-3)Gal
# Method in brief: as §1
# GlcNAc(b1-4)GlcNAc = target: GlcNAc(b1-4)GlcNAc
# Method in brief: as §1
# [14] = target: GlcNAc6S(b1-3)Gal(b1-4)GlcNAc
# Method in brief: as §1
# [15] = target: Man(a1-2)Man(a1-2)Man(a1-6)[Man(a1-3)]Man
# Method in brief: as §1
# [16] = target: Man(a1-2)Man(a1-3)[Man(a1-2)Man(a1-6)]Man(a1-6)[Man(a1-2)Man(a1-2)Man(a1-3)]Man
# Method in brief: as §1
# Man(b1-4)GlcNAc = target: Man(b1-4)GlcNAc
# Method in brief: as §1
# Neu5Ac(a2-3)GalNAc = target: Neu5Ac(a2-3)GalNAc
# Method in brief: as §1
# [17] = target: Neu5Ac(a2-6)Gal(b1-4)GlcNAc(b1-2)Man(a1-3)[Man(a1-6)]Man(b1-4)GlcNAc(b1-4)GlcNAc
# Method in brief: as §1
# [18] = target: Neu5Ac(a2-6)Gal(b1-4)GlcNAc(b1-2)Man(a1-6)[Gal(b1-4)GlcNAc(b1-2)Man(a1-3)]Man(b1-4)GlcNAc(b1-4)GlcNAc
# Method in brief: as §1
# [19] = target: Neu5Ac(a2-6)Gal(b1-4)GlcNAc(b1-2)Man(a1-6)[GlcNAc(b1-2)Man(a1-3)]Man(b1-4)GlcNAc(b1-4)GlcNAc
# Method in brief: as §1
# [20] = target: Neu5Ac(a2-6)GlcNAc(b1-4)GlcNAc(b1-4)GlcNAc
# Method in brief: as §1
# Neu5Ac(a2-8)Neu5Ac = target: Neu5Ac(a2-8)Neu5Ac
# Method in brief: as §1
binder,measurement,setting,value
B1,glycan array binding signal (z-score),[1],-0.201
same,glycan array binding signal (z-score),[2],-0.206
same,glycan array binding signal (z-score),Gal(a1-4)Gal(b1-4)Glc,-0.282
same,glycan array binding signal (z-score),Gal(a1-6)Glc,-0.285
same,glycan array binding signal (z-score),[3],-0.252
same,glycan array binding signal (z-score),[4],-0.113
same,glycan array binding signal (z-score),[5],-0.178
same,glycan array binding signal (z-score),[6],-0.218
same,glycan array binding signal (z-score),[7],-0.267
same,glycan array binding signal (z-score),[8],6.55
same,glycan array binding signal (z-score),[9],5.54
same,glycan array binding signal (z-score),[10],7.04
same,glycan array binding signal (z-score),[11],-0.228
same,glycan array binding signal (z-score),[12],5.91
same,glycan array binding signal (z-score),[13],7.21
same,glycan array binding signal (z-score),Gal3S6S(b1-4)GlcNAc6S,-0.238
same,glycan array binding signal (z-score),Gal6S(b1-4)GlcNAc,-0.193
same,glycan array binding signal (z-score),GalNAc(b1-6)GalNAc,-0.24
same,glycan array binding signal (z-score),Glc(a1-6)Glc(a1-6)Glc,-0.234
same,glycan array binding signal (z-score),GlcA(b1-3)Gal,5.39
same,glycan array binding signal (z-score),GlcNAc(b1-3)Gal,-0.3
same,glycan array binding signal (z-score),GlcNAc(b1-4)GlcNAc,-0.252
same,glycan array binding signal (z-score),[14],-0.065
same,glycan array binding signal (z-score),[15],2.53
same,glycan array binding signal (z-score),[16],4.09
same,glycan array binding signal (z-score),Man(b1-4)GlcNAc,-0.236
same,glycan array binding signal (z-score),Neu5Ac(a2-3)GalNAc,-0.276
same,glycan array binding signal (z-score),[17],0.085
same,glycan array binding signal (z-score),[18],4.59
same,glycan array binding signal (z-score),[19],5.01
same,glycan array binding signal (z-score),[20],-0.29
same,glycan array binding signal (z-score),Neu5Ac(a2-8)Neu5Ac,-0.25
